Source: ChEMBL document CHEMBL4513216, “Probing the Open Global Health Chemical Diversity Library for Multistage-Active Starting Points for Next-Generation Antimalarials” (ACS Infect Dis, 2020)
Among all 69,000 compounds or so, about 8,600 (12%) showed an effect of 50% or more. The sample as a whole holds a higher share of strong results than the screen did.

test system: Plasmodium berghei; experiment: Screen against P. berghei liver stage (PbLuc), transformed with Luciferase, at 10uM; assay type: functional, HepG2; conditions: tested at 10 uM

Structure (SMILES)	INHIBITION [%]
CSCC(=O)NC1(c2cccc(Cl)c2)CC1	8.41
CCc1ccsc1C(=O)N1CCCN(Cc2cscn2)CC1	-16
Cc1cccc(CN2CCS(=O)(=O)[C@@H]3CCN(C(=O)C4CC4)CC[C@@H]32)n1	34.9
O=C(c1ncccn1)N1C[C@H]2CCC[C@@]2(COCc2ccncc2)C1	-15.8
O=C(c1ccc(F)cc1)N1C[C@@H]2OCCN(c3ncccn3)[C@@H]2C1	10
CN(C)Cc1noc2c1CN(Cc1ccsc1)CC2	15.7
CCN(CC(=O)N(C)C)S(=O)(=O)c1cnc2c(c1)c(C)nn2C	51.1
CC1c2ncc(COCC3CC3)n2CCN1C(=O)c1ccnnc1 (stereo not drawn)	-27
COc1cc(Br)cc(CNC2CCCNC2=O)c1O (stereo not drawn)	60
CC(C)[C@@H]1CN(Cc2cnc(C3CCCCC3)nc2)C[C@H]1C(=O)O	13.5
c1cc(CNCc2ccnc(N3CCOCC3)c2)c2c(c1)OCO2	-35.2
CCc1nnsc1C(=O)N1CCCN(Cc2ccc(C)cc2)CC1	29.4
O=S(=O)(c1cn[nH]c1)N1CCC(O)(CN2CCOCC2)C1 (stereo not drawn)	38.5
CC(c1ccccc1)N(C)C(=O)CN1CCCc2cccc(F)c21 (stereo not drawn)	51.1
Cc1cc(N2CCc3c(ncn3C)C2)n2nc(C(F)(F)F)nc2n1	20
COCc1noc(-c2ccc(N3CCCC3c3ccc(F)cc3)nc2)n1 (stereo not drawn)	18.5
CCNC(=O)c1cnc(Sc2nccn2C)c(Cl)c1	62.8
Cc1cnc(N)c(C(=O)C2CCN(C(=O)c3ccccc3F)CC2)c1	56.9
O=C(Cc1csc(-c2ccoc2)n1)NCCCN1CCCCC1	-55.1
CCN(CC)C(CNS(=O)(=O)c1ccc(C(=O)NC)cc1)c1ccco1 (stereo not drawn)	12.6
c1ccc(OCc2nnc3n2CCN(CC2CCOCC2)C3)nc1	43.2
CCc1cnc(N)nc1N[C@@H](C)c1ncccc1C	3.96
Cn1cc(C2CCCN2C(=O)CCCOc2ccc(F)cc2)cn1 (stereo not drawn)	0.914
CS(=O)(=O)CC1(CNc2c(C#N)cnc3ccc(Cl)cc23)CC1	-14.1
CC(=O)c1c(F)cccc1N1CCC(CS(N)(=O)=O)CC1	30.1

Structure (SMILES)	INHIBITION [%]
O=C(CN1CCCC1c1cccs1)N1CCc2sccc2C1 (stereo not drawn)	19.2
COc1cc(N2CCC(c3nccn3CCCN(C)C)CC2)nc(N)n1	-10.9
CN(C)S(=O)(=O)N1CC[C@]2(O)CCN(c3nc4ccccc4s3)C[C@@H]2C1	11.3
Cc1nnc(N2CCNCC2)c(C(N)=O)c1C	41.5
COCCCN1CCCC(c2nccn2CC2CCC2)C1 (stereo not drawn)	42.8
CN(C)CCN1CCOCC2(CCCN(C(=O)c3ccccn3)C2)C1 (stereo not drawn)	54.7
COc1ccc2[nH]c(=O)c(CN(C)CCN3CCCC3)cc2c1	63.9
COc1cccc(-c2n[nH]c3c2CN(C(=O)c2cc(C)n(C)n2)CC3)c1	36.6
Cc1cnn(CC2CN(c3ncnc4ccccc34)CCO2)c1 (stereo not drawn)	64.4
Cc1ncsc1C(=O)N1CC[C@@H]2[C@@H](CC1)OCCN2c1cccnc1	65.1
CCc1cnc(N2CC[C@H]3[C@@H]2CCC(=O)N3c2cccnc2)nc1	-24.1
CC(=O)N1CC(=O)N(c2cnn(C)c2)CC12CCN(Cc1cccs1)C2 (stereo not drawn)	6.27
CCN(CC)Cc1ccc(C(=O)NC2CCc3cc(F)ccc32)o1 (stereo not drawn)	9.91
O=C(Cn1ccnc1)N1C[C@@H]2CC[C@H](Oc3ccccc3F)[C@@H]2C1	-6.92
Cc1ccc(CN2CC[C@H]3CO[C@H](CN(C)Cc4ccco4)[C@H]3C2)s1	18.7
COCCn1ccc2cc(C(=O)N3CCN(S(C)(=O)=O)CC3)ccc21	-0.448
CN(CCOc1cccc(S(C)(=O)=O)c1)CC(F)F	31.1
Cc1ccc(NC(=O)N2CCN(Cc3ccccn3)CC2)cc1Cl	42.1
CNC(=O)COC1COC2(CCN(Cc3cccnc3OC)CC2)C1 (stereo not drawn)	40.5
O=C(CCCNC(=O)Nc1ccc(F)cc1)Nc1cn[nH]c1	20.7
CCNC(=O)CCN1CCC(c2cc(N3CCOCC3)nc(C)n2)CC1	38.5
CCNC(=O)C1CCN(c2cc(-c3ccccc3F)nc3ccnn23)C1 (stereo not drawn)	53.3
COCCCN1CCC(N(Cc2noc(C)n2)C(C)=O)C1 (stereo not drawn)	16.9
Cc1noc(COCC(=O)Nc2ccc(Br)c(C)n2)n1	10.7
CNC(=O)CCNC(=O)CCc1c(C)nc2cc(O)nn2c1C	29.2

Structure (SMILES)	INHIBITION [%]
FC(F)(F)COCCN1CCc2cncnc2C1	64
Cn1cc(-c2cccc(CNC(=O)N3CCC[C@@H]3CO)c2)cn1	-21.6
CN(C)C(=O)[C@H]1C[C@H]2OCC[C@H]2N(Cc2ccc3ccccc3n2)C1	25.2
Cc1nc2ccccn2c1CN1C[C@@H](CN2CCOCC2)[C@@H](CO)C1	12.8
Cc1ncsc1C(=O)NCCNC(=O)OC(C)(C)C	-7.93
O=C(O)C1(Oc2ccc3c(c2)OCO3)CCN(C2CCOCC2)CC1	31.9
Cc1occc1C(=O)N1CCOCC2(CCN(Cc3nccs3)C2)C1 (stereo not drawn)	18.5
CCc1cnc(CN(C(C)=O)C2CCN(CCN3CCCCC3)C2)o1 (stereo not drawn)	31.9
CCCc1nc(NCCc2ccccc2)c2c(n1)c(C)nn2CC	43.7
COCCC(=O)N1CCCC(CCC(=O)Nc2ccc(Cl)cc2)C1 (stereo not drawn)	57.2
c1cnn(C[C@@H]2C[C@@H]3CN(CC4CC4)CC[C@@H]3N2c2nccs2)c1	79.2
CNC(=O)NCC1CCC2(CCN(c3ncccn3)CC2)CO1 (stereo not drawn)	15.8
O=C(NCCc1ccccc1)N1CCCCC1C1OCCO1 (stereo not drawn)	25.7
COc1ncccc1C(=O)N1CCC(Nc2ccc(C)nn2)CC1	33.7
CCS(=O)(=O)c1ccccc1N1CCC(NC(=O)C2CC2)CC1	-9.37
Cc1noc(OCCOc2cccc(C#N)c2)n1	10.7
CC(O)CN1CCN(C(=O)c2ccc(N(C)C)nn2)CC1 (stereo not drawn)	51.2
COC(=O)c1ccc(N2CCC(c3ccccc3)CC2)nn1	-18.5
CNS(=O)(=O)Cc1ccc(CNC(=O)Nc2cn[nH]c2)cc1	27.9
O=C(c1ccnc(C2CCNCC2)c1)N1CCCC(CO)C1 (stereo not drawn)	23.9
Cc1nn(C(C)C)c(C)c1NC(=O)Nc1cccnc1N1CCCC1	26.9
COc1ncccc1CNCc1cnc(N2CCOCC2)nc1	-65
CCc1nn(C)c2[nH]nc(NC(=O)c3cccnc3OCC(C)C)c12	47.4
